Reference: PubChem BioAssay (NCATS)
Inconclusive results are not listed. Unmarked numbers belong to inactive results. Active and inactive are the calls of the source. Calls come from the whole dose curve; as a rule, active = well fitted inhibition curve with a large enough effect; inconclusive = small, poorly fitted or top-dose-only effect; inactive = flat fitted curve, though single readings scatter.

system: HaCat; test: Cytotoxic Profiling of Annotated Libraries Using Quantitative High-Throughput Screening (AID 1296008); settings: Five cell lines viability, CellTiter-Glo ATP luminescence, 48-72 h; max response: stronger effect = lower value; note: nearly all actives have a fitted effect of over 60% in size
Outline: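 Compounds were pin-transferred onto cells and incubated 48 or 72 hr at 37 degree Celsius, 95% humidity. CellTiter-Glo was added, plates sat 10 min at room temperature, then ATP-coupled luminescence was imaged as the viability read-out.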
% is set by controls: 0 for no effect and ±100 for the full control effect; potency is the fitted concentration of half-maximal effect.

`CC(C)c1nc(-c2ccc(NC(=O)Nc3cccc(C(F)(F)F)c3)c3ccccc23)c2c(N)nccn12` was tested, and the Potency was 7.31 µM (active).

Compared with `O=C(OC[C@H]1O[C@H](O[C@]2(CO)O[C@H](CO)[C@@H](O)[C@@H]2O)[C@H](O)[C@@H](O)[C@@H]1O)c1ccccc1`, `CN[C@@H]1[C@H](O[C@H]2[C@H](O[C@@H]3[C@@H](O)[C@H](O)[C@@H](N=C(N)N)[C@H](O)[C@H]3N=C(N)N)O[C@@H](C)[C@]2(O)C=O)O[C@@H](CO)[C@H](O)[C@H]1O` is lower in max response: 0.397% for the first, -17.2% for the second.

First: C[C@@H]1O[C@@H](O[C@H]2[C@H](O[C@H]3[C@H](O[C@H]4CC[C@@]5(C)C(CC[C@]6(C)C5CC=C5[C@@H]7CC(C)(C)CC[C@]7(C(=O)O[C@@H]7O[C@H](CO)[C@@H](O[C@@H]8O[C@@H](C)[C@H](O)[C@@H](O)[C@H]8O)[C@H](O)[C@H]7O)CC[C@]56C)C4(C)C)OC[C@H](O)[C@@H]3O)O[C@H](CO)[C@@H](O)[C@@H]2O)[C@H](O)[C@H](O)[C@H]1O (some centres not stated)
Second: CC(=O)OC1/C(C)=C/C(=O)C(OC(C)=O)C(C)(C)/C=C/C(C)C(=O)C2(OC(C)=O)CC(C)C(OC(=O)c3ccccc3)C12 (configuration not stated)
The max response of the first is higher: 4.4% for the first, -9.17% for the second.

Compared with `CC(=O)OC1C[C@]2(C)C(O)CC(C)=C[C@H](OC(=O)c3ccc(O)cc3)C2[C@]1(O)C(C)C` (some centres not stated), `CON(C)C(=O)[C@H](O)[C@H](Cc1ccccc1)NC(=O)c1cc2cc(Cl)ccc2[nH]1` is lower in max response: -0.241% for the first, -24.4% for the second.
